Measurements as given in PubChem BioAssay AID651598 (Sanford-Burnham Center for Chemical Genomics, 2012).
“And” between values parts separate entries of the source, which are not always exact repeats. Equal values may be shown once.

target: Apelin receptor (Homo sapiens) (UniProt P35414); assay: apelin receptor (APJ) antagonists, SAR follow-up, counter-screen for CXCR6 antagonist project, cell-based, beta-arrestin, DiscoveRx, panel, CHO-K1 (AID 651598); settings: CHO-K1 PathHunter beta-arrestin luminescence, antagonist mode; run 2, at 80 µM (top of the series)
Sequence (P35414 whole entry, looked up): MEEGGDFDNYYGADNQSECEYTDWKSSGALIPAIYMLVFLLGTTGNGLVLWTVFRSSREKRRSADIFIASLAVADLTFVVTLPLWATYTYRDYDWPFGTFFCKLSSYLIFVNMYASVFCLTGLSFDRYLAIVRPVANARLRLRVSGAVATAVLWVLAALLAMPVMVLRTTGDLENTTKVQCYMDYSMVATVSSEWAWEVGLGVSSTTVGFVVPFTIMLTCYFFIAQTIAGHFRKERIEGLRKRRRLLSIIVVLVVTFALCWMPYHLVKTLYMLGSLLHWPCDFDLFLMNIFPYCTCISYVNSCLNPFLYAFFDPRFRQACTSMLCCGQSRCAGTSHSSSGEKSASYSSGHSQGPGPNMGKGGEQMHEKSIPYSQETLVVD

SMILES	inhibition
COc1cc(C(=O)NC2CCN(CC(=O)Nc3ccccc3)CC2)cc(OC)c1OC	4.86%
COc1cc(C(=O)NC2CC3CCCC(C2)N3CC(=O)Nc2ccccc2)cc(OC)c1OC (stereo not drawn)	11.6% and 7.3% and -8.97%
COc1cc(C(=O)NC2CC3CCC(C2)N3CC(=O)Nc2ccccc2)cc(OC)c1OC (stereo not drawn)	-3.64% and 3.22%
